Source: PubChem BioAssay
DUX4 inh = blocks DUX4-driven transcriptional activation. activity change, negative = inhibition, % (no concentration beside the values). 37,000 compounds, 0.8% hits. 293T-iDUX4 ZSCAN4-Gaussia luciferase reporter, 24 h; stronger effect = lower value. AID 1224904;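 active means mean inhibition of at least 10% in the main channel, exceeding the control channel by a set limit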
Each line names hits and unclear results; the compound was inactive in the other large screens; ! = not confirmed by another sample. This is one part of a sample in which hits are shown more often than they occur.

COc1ccccc1NC(=O)N(C)C[C@@H]1OCc2ccccc2-c2c(n(C)c3ccccc23)C(=O)N([C@H](C)CO)C[C@H]1C	none
Cc1ccccc1S(=O)(=O)N1CCCCN2[C@H](CO)[C@@H](c3ccc(-c4cccc(F)c4)cc3)[C@@H]2C1	DUX4 inh -20
CO[C@H]1CN(C)C(=O)c2ccc(NC(=O)Cc3ccccc3)cc2OC[C@@H](C)N(CC2CC2)C[C@@H]1C	none
COCCNC(=O)C[C@H]1C[C@H]2c3cc(NC(=O)Nc4ccccc4F)ccc3O[C@H]2[C@H](CO)O1	none
COCC#Cc1ccc([C@H]2[C@H]3CN(Cc4cccnc4)CCCCN3[C@H]2CO)cc1	none
COc1ccccc1-c1ccc(C2[C@@H]3CN(C(=O)c4cccnc4)C[C@H]2N3)cc1 (some centres not stated)	none
O=C(c1ccc2c(c1)OCO2)N1CC[C@@H]2[C@H](CO)Nc3ccc(-c4ccccc4)cc3[C@@H]21	none
C[C@@H]1CN([C@@H](C)CO)C(=O)c2c(c3ccccc3n2C)-c2ccccc2CO[C@H]1CN(C)Cc1ccncc1	none
N#Cc1cccc(-c2ccc(C3[C@@H]4CN(S(=O)(=O)Cc5ccccc5)C[C@H]3N4)cc2)c1 (some centres not stated)	DUX4 inh -41
COCC(=O)N1CC2(CCN(Cc3ccccc3Cl)CC2)c2c([nH]c3cc(OC)ccc23)[C@H]1CO	none
Cc1ccccc1-c1ccc(C2[C@@H]3CN(Cc4cccnc4)C[C@H]2N3)cc1 (some centres not stated)	DUX4 inh -24
OC[C@H]1[C@@H](c2ccc(-c3cccc(F)c3)cc2)[C@@H]2CN(Cc3cncnc3)CCCCN12	none
C[C@H](CO)N1C[C@H](C)[C@@H](CN(C)Cc2ccc3c(c2)OCO3)OCc2ccccc2-c2ccccc2C1=O	none
CCC(=O)N(C)C[C@@H]1Oc2cc(C#Cc3ccncc3)ccc2S(=O)(=O)N([C@@H](C)CO)C[C@@H]1C	none
COc1cccc(CN(C)C[C@@H]2OCc3cn(nn3)CCCC(=O)N([C@@H](C)CO)C[C@@H]2C)c1	none
COCCNC(=O)C[C@@H]1CC[C@H]2[C@H](COc3ccc(NC(=O)c4cnccn4)cc3C(=O)N2C)O1	none
Cc1ccccc1-c1ccc(C2[C@@H]3CN(C(=O)C4CCOCC4)C[C@H]2N3)cc1 (some centres not stated)	none
c1ncc(-c2ccc(C3[C@@H]4CN(Cc5cocn5)C[C@H]3N4)cc2)cn1 (some centres not stated)	none
O=C(C[C@H]1CC[C@@H]2[C@H](COC[C@@H](O)CN2CC2CCCCC2)O1)NCc1ccc(Cl)cc1	none
C[C@H](CO)N1C[C@H](C)[C@H](CN(C)Cc2ccc(-c3ccccc3)cc2)OCc2ccccc2-c2ccccc2C1=O	none
COc1cccc(C#Cc2ccc3c(c2)[C@H]2[C@H](CCN2C(=O)c2ccccc2F)[C@H](CO)N3)c1	DUX4 inh -27.9
COc1ccc([C@@H]2C/C=C\C[C@@H](c3ccccc3)NC(=O)CCC(=O)N2)c(OC)c1	none
O=C(C[C@@H]1C[C@H]2c3cc(NC(=O)Nc4ccccc4F)ccc3O[C@H]2[C@@H](CO)O1)NCCc1ccccc1	DUX4 inh -22
C[C@H](CO)N1C[C@H](C)[C@@H](CN(C)CC2CC2)Oc2cc(-c3cccc(C#N)c3)ccc2S1(=O)=O	none
Cc1ccc(CN2CC(=O)N3[C@H](C2)[C@H](c2ccc(-c4ccccc4F)cc2)[C@@H]3CO)cc1	none
CCCNC(=O)N1CC2(CN(C)C2)c2c([nH]c3cc(OC)ccc23)[C@H]1CO	none
Cc1noc(C)c1S(=O)(=O)Nc1ccc2c(c1)C(=O)N([C@@H](C)CO)C[C@H](C)[C@H](CN(C)S(=O)(=O)c1ccc(F)cc1)OCCCC[C@H](C)O2	none
O=C(C[C@H]1CC[C@H]2[C@@H](COC[C@H](O)CN2S(=O)(=O)c2ccccc2)O1)NCc1ccc2c(c1)OCO2	none
CCCC#Cc1ccc([C@H]2[C@H](CO)N3CCCCN(CC4CCOCC4)C[C@@H]23)cc1	none
O=C(C[C@H]1C[C@H]2c3cc(NS(=O)(=O)c4ccc(F)cc4)ccc3O[C@H]2[C@H](CO)O1)NC1CCCCC1	none
CCS(=O)(=O)N1CC2(CN(Cc3ccccc3F)[C@@H](CO)c3[nH]c4cc(OC)ccc4c32)C1	DUX4 inh -46
CC(=O)N1[C@@H]2Cn3c(ccc(C4=CCCC4)c3=O)[C@H]1[C@@H](C(=O)NCc1ccccc1)[C@@H]2CO	none
C[C@H](CO)N1C[C@H](C)[C@@H](CN(C)C(=O)N[C@H](C)c2ccccc2)OCc2ccccc2-c2ccccc2C1=O	none
C[C@@H]1CN([C@H](C)CO)C(=O)c2c(c3ccccc3n2C)-c2ccccc2CO[C@@H]1CN(C)S(=O)(=O)c1ccc(C(F)(F)F)cc1	none
C[C@@H]1CN([C@H](C)CO)C(=O)c2c(c3ccccc3n2C)-c2ccccc2CO[C@H]1CN(C)S(=O)(=O)c1ccc(F)cc1	DUX4 inh -29
COc1ccccc1CNC(=O)C[C@@H]1C[C@H]2c3cc(NC(=O)Nc4ccccc4F)ccc3O[C@H]2[C@H](CO)O1	none
COc1ccccc1C#Cc1ccc2c(c1)[C@H]1[C@H](CCN1C(=O)CN1CCOCC1)[C@H](CO)N2	DUX4 inh -20.6
C[C@H]1CN([C@@H](C)CO)C(=O)c2ccccc2-c2ccccc2CO[C@H]1CN(C)Cc1ccc(O)cc1	none
CC(=O)N1[C@@H](CO)[C@@H](c2ccccc2)C12CN(C(=O)c1ccccc1)C2	none
